# Experimental data: PubChem BioAssay AID1159580 (chemical genetic matrix, 2015)
# Out of some 5,500 compounds screened, about 2,000 (36%) were called active. About 18% were inconclusive and are not listed. Some of the results follow. Unmarked numbers belong to inactive results. Rule as the data show it: active = normalized growth mostly below about 0.91 (no sharp cut-off); inconclusive = no clear call, values can overlap the other calls; inactive = mostly above about 0.92.
# Experiment: chemical genetic growth profiling, strain panel (AID 1159580);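 also: tested at 20 µM; growth read once vehicle control cultures reached saturation at 30 °C; 1 = growth at the plate median or of vehicle wells; lower values mean less growth of the strain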
# Details: S. cerevisiae deletion strains, growth OD
structure (smiles),measurement,setting,value
CC(=O)O[C@H]1CC[C@@]2(C)C(=CCC3C2CC[C@]2(C)C(=O)CCC32)C1 (stereo partly drawn),normalized growth,"locus YAL013W, strain DEP1, stronger effect = lower value",0.775 (active)
same,normalized growth,"locus YAL021C, strain ccr4, stronger effect = lower value",0.877 (active)
same,normalized growth,"locus YAL026C, strain drs2, stronger effect = lower value",0.6 (active)
same,normalized growth,"locus YAL030W, strain snc1, stronger effect = lower value",1.02
same,normalized growth,"locus YBL061C, strain skt5, stronger effect = lower value",1.02
same,normalized growth,"locus YBR009C, strain hhf1, stronger effect = lower value",0.908
same,normalized growth,"locus YBR021W, strain FUR4, stronger effect = lower value",0.833 (active)
same,normalized growth,"locus YBR023C, strain chs3, stronger effect = lower value",0.961
same,normalized growth,"locus YBR171W, strain sec66, stronger effect = lower value",1.02
same,normalized growth,"locus YBR229C, strain ROT2, stronger effect = lower value",1
same,normalized growth,"locus YBR231C, strain swc5, stronger effect = lower value",1.04
same,normalized growth,"locus YBR279W, strain paf1, stronger effect = lower value",0.975
same,normalized growth,"locus YCL011C, strain gbp2, stronger effect = lower value",0.912
same,normalized growth,"locus YCL016C, strain dcc1, stronger effect = lower value",0.917
same,normalized growth,"locus YCL029C, strain bik1, stronger effect = lower value",0.895 (active)
same,normalized growth,"locus YCL069W, strain vba3, stronger effect = lower value",0.951
same,normalized growth,"locus YCR088W, strain abp1, stronger effect = lower value",1.05
same,normalized growth,"locus YDL005C, strain med2, stronger effect = lower value",1.02
same,normalized growth,"locus YDL035C, strain GPR1, stronger effect = lower value",0.686 (active)
same,normalized growth,"locus YDL040C, strain nat1, stronger effect = lower value",1.03
same,normalized growth,"locus YDL074C, strain BRE1, stronger effect = lower value",0.612 (active)
same,normalized growth,"locus YDL101C, strain DUN1, stronger effect = lower value",0.981
same,normalized growth,"locus YDL185W, strain tfp1, stronger effect = lower value",1.01
same,normalized growth,"locus YDL192W, strain arf1, stronger effect = lower value",1.01
same,normalized growth,"locus YDR001C, strain nth1, stronger effect = lower value",1.04
same,normalized growth,"locus YDR069C, strain doa4, stronger effect = lower value",1.02
same,normalized growth,"locus YDR101C, strain arx1, stronger effect = lower value",0.932
same,normalized growth,"locus YDR137W, strain rgp1, stronger effect = lower value",0.568 (active)
same,normalized growth,"locus YDR159W, strain sac3, stronger effect = lower value",1.01
same,normalized growth,"locus YDR162C, strain NBP2, stronger effect = lower value",0.596 (active)
same,normalized growth,"locus YDR195W, strain ref2",1.3 [resistant] (active)
same,normalized growth,"locus YDR297W, strain sur2, stronger effect = lower value",0.99
same,normalized growth,"locus YDR318W, strain mcm21, stronger effect = lower value",0.844 (active)
same,normalized growth,"locus YDR334W, strain swr1, stronger effect = lower value",1.06
same,normalized growth,"locus YDR335W, strain msn5, stronger effect = lower value",0.937
same,normalized growth,"locus YDR388W, stronger effect = lower value",1.02
same,normalized growth,"locus YDR392W, strain spt3, stronger effect = lower value",0.43 (active)
same,normalized growth,"locus YDR502C, strain sam2, stronger effect = lower value",0.843 (active)
same,normalized growth,"locus YEL003W, strain gim4, stronger effect = lower value",0.942
same,normalized growth,"locus YEL037C, strain rad23, stronger effect = lower value",0.994
same,normalized growth,"locus YEL061C, strain CIN8 (second series), stronger effect = lower value",1.02
same,normalized growth,"locus YEL061C, strain CIN8, stronger effect = lower value",0.928
same,normalized growth,"locus YER015W, strain faa2, stronger effect = lower value",0.948
same,normalized growth,"locus YER016W, strain bim1, stronger effect = lower value",1.02
same,normalized growth,"locus YER110C, stronger effect = lower value",1.03
same,normalized growth,"locus YER111C, strain swi4, stronger effect = lower value",1.03
same,normalized growth,"locus YER155C, strain BEM2 (second series), stronger effect = lower value",0.991
same,normalized growth,"locus YER155C, strain BEM2, stronger effect = lower value",0.752 (active)
same,normalized growth,"locus YER167W, strain BCK2, stronger effect = lower value",0.892 (active)
same,normalized growth,"locus YFR010W, strain ubp6, stronger effect = lower value",0.96
same,normalized growth,"locus YGL078C, strain dbp3, stronger effect = lower value",0.979
same,normalized growth,"locus YGL086W, strain mad1, stronger effect = lower value",0.884 (active)
same,normalized growth,"locus YGL167C, strain pmr1, stronger effect = lower value",1.02
same,normalized growth,"locus YGL173C, strain kem1, stronger effect = lower value",1
same,normalized growth,"locus YGL227W, strain vid30, stronger effect = lower value",1.04
same,normalized growth,"locus YGL240W, strain doc1, stronger effect = lower value",1.02
same,normalized growth,"locus YGL248W, strain PDE1, stronger effect = lower value",0.721 (active)
same,normalized growth,"locus YGL253W, strain hxk2, stronger effect = lower value",0.939
same,normalized growth,"locus YGR135W, strain pre9, stronger effect = lower value",0.884 (active)
same,normalized growth,"locus YGR229C, strain SMI1, stronger effect = lower value",0.813
same,normalized growth,"locus YGR252W, strain gcn5, stronger effect = lower value",0.81
same,normalized growth,"locus YHR013C, strain ard1, stronger effect = lower value",0.966
same,normalized growth,"locus YHR027C, strain rpn1, stronger effect = lower value",1.02
same,normalized growth,"locus YHR030C, strain SLT2, stronger effect = lower value",0.779 (active)
same,normalized growth,"locus YHR079C, strain IRE1 (second series), stronger effect = lower value",0.962
same,normalized growth,"locus YHR094C, strain hxt1, stronger effect = lower value",1.04
same,normalized growth,"locus YHR129C, strain ARP1, stronger effect = lower value",0.788 (active)
same,normalized growth,"locus YHR142W, strain chs7, stronger effect = lower value",0.877
same,normalized growth,"locus YHR200W, strain rpn10, stronger effect = lower value",0.961
same,normalized growth,"locus YIL066C, strain RNR3, stronger effect = lower value",0.812 (active)
same,normalized growth,"locus YIL073C, strain SPO22, stronger effect = lower value",0.679
same,normalized growth,"locus YIL125W, strain kgd1, stronger effect = lower value",1
same,normalized growth,"locus YIR030C, strain dcg1, stronger effect = lower value",1.02
same,normalized growth,"locus YJL092W, strain hpr5, stronger effect = lower value",1
same,normalized growth,"locus YJL095W, strain BCK1 (second series), stronger effect = lower value",1.01
same,normalized growth,"locus YJL095W, strain BCK1, stronger effect = lower value",0.433 (active)
same,normalized growth,"locus YJL115W, strain asf1, stronger effect = lower value",1.05
same,normalized growth,"locus YJL129C, strain trk1, stronger effect = lower value",0.939
same,normalized growth,"locus YJL134W, strain LCB3, stronger effect = lower value",1.02
same,normalized growth,"locus YJL154C, strain vps35, stronger effect = lower value",1.03
same,normalized growth,"locus YJL164C, strain tpk1, stronger effect = lower value",0.906 (active)
same,normalized growth,"locus YJL166W, strain qcr8, stronger effect = lower value",0.903
same,normalized growth,"locus YJL168C, strain set2, stronger effect = lower value",1.02
same,normalized growth,"locus YJL187C, strain SWE1 (second series), stronger effect = lower value",0.887
same,normalized growth,"locus YJR043C, strain POL32, stronger effect = lower value",0.857
same,normalized growth,"locus YJR075W, strain HOC1, stronger effect = lower value",0.887
same,normalized growth,"locus YKL009W, strain mrt4, stronger effect = lower value",0.938
same,normalized growth,"locus YKL068W, stronger effect = lower value",1.03
same,normalized growth,"locus YKL085W, strain MDH1 (second series), stronger effect = lower value",0.964
same,normalized growth,"locus YKL085W, strain MDH1, stronger effect = lower value",0.964
same,normalized growth,"locus YKL160W, strain elf1, stronger effect = lower value",0.906
same,normalized growth,"locus YKL190W, strain CNB1, stronger effect = lower value",0.945
same,normalized growth,"locus YKR001C, strain vps1, stronger effect = lower value",0.961
same,normalized growth,"locus YKR026C, strain gcn3, stronger effect = lower value",1.05
same,normalized growth,"locus YKR091W, strain srl3, stronger effect = lower value",1.03
same,normalized growth,"locus YLL001W, strain dnm1, stronger effect = lower value",0.918
same,normalized growth,"locus YLL026W, stronger effect = lower value",1.02
same,normalized growth,"locus YLL041C, strain sdh2, stronger effect = lower value",1.03
same,normalized growth,"locus YLR027C, strain aat2, stronger effect = lower value",0.954
same,normalized growth,"locus YLR039C, strain RIC1, stronger effect = lower value",0.403 (active)
same,normalized growth,"locus YLR058C, strain SHM2, stronger effect = lower value",0.892
same,normalized growth,"locus YLR102C, strain apc9, stronger effect = lower value",1.04
same,normalized growth,"locus YLR221C, strain rsa3, stronger effect = lower value",0.966
same,normalized growth,"locus YLR258W, strain gsy2, stronger effect = lower value",0.952
same,normalized growth,"locus YLR262C, strain YPT6 (second series), stronger effect = lower value",0.514 (active)
same,normalized growth,"locus YLR262C, strain YPT6, stronger effect = lower value",0.413 (active)
same,normalized growth,"locus YLR268W, strain sec22, stronger effect = lower value",0.887
same,normalized growth,"locus YLR320W, strain mms22, stronger effect = lower value",0.846 (active)
same,normalized growth,"locus YLR330W, strain CHS5, stronger effect = lower value",0.814 (active)
same,normalized growth,"locus YLR342W, strain FKS1 (second series), stronger effect = lower value",0.742 (active)
same,normalized growth,"locus YLR342W, strain FKS1, stronger effect = lower value",0.976
same,normalized growth,"locus YLR357W, strain rsc2, stronger effect = lower value",1.1
same,normalized growth,"locus YLR370C, strain arc18, stronger effect = lower value",1.01
same,normalized growth,"locus YLR371W, strain rom2, stronger effect = lower value",1.02
same,normalized growth,"locus YLR384C, strain iki3, stronger effect = lower value",1.03
same,normalized growth,"locus YLR418C, strain cdc73, stronger effect = lower value",0.698 (active)
same,normalized growth,"locus YML016C, strain PPZ1, stronger effect = lower value",0.947
same,normalized growth,"locus YML032C, strain rad52, stronger effect = lower value",0.866 (active)
same,normalized growth,"locus YML120C, strain ndi1, stronger effect = lower value",0.928
same,normalized growth,"locus YML124C, strain tub3, stronger effect = lower value",1.03
same,normalized growth,"locus YMR058W, strain fet3, stronger effect = lower value",0.988
same,normalized growth,"locus YMR078C, strain ctf18, stronger effect = lower value",1.01
same,normalized growth,"locus YMR125W, strain sto1, stronger effect = lower value",1.05
same,normalized growth,"locus YMR129W, stronger effect = lower value",1.03
same,normalized growth,"locus YMR205C, strain PFK2, stronger effect = lower value",0.876
same,normalized growth,"locus YMR223W, strain ubp8, stronger effect = lower value",0.878 (active)
same,normalized growth,"locus YMR231W, strain pep5, stronger effect = lower value",1.01
same,normalized growth,"locus YMR263W, strain SAP30, stronger effect = lower value",0.943
same,normalized growth,"locus YMR307W, strain GAS1, stronger effect = lower value",0.865
same,normalized growth,"locus YNL067W, strain RPL9B, stronger effect = lower value",0.887
same,normalized growth,"locus YNL071W, strain lat1, stronger effect = lower value",0.758 (active)
same,normalized growth,"locus YNL209W, strain ssb2, stronger effect = lower value",0.942
same,normalized growth,"locus YNL233W, strain BNI4, stronger effect = lower value",0.724 (active)
same,normalized growth,"locus YNL248C, strain rpa49, stronger effect = lower value",0.98
same,normalized growth,"locus YNL250W, strain rad50, stronger effect = lower value",0.914
same,normalized growth,"locus YNL271C, strain bni1, stronger effect = lower value",0.965
same,normalized growth,"locus YNL298W, strain CLA4, stronger effect = lower value",0.859 (active)
same,normalized growth,"locus YNL307C, strain MCK1, stronger effect = lower value",0.516 (active)
same,normalized growth,"locus YNL322C, strain KRE1 (second series), stronger effect = lower value",1.04
same,normalized growth,"locus YNR049C, strain mso1, stronger effect = lower value",1.04
same,normalized growth,"locus YNR052C, strain pop2, stronger effect = lower value",0.85 (active)
same,normalized growth,"locus YOL012C, strain htz1",1.72
same,normalized growth,"locus YOL147C, strain pex11, stronger effect = lower value",0.92 (active)
same,normalized growth,"locus YOR001W, strain rrp6, stronger effect = lower value",0.969
same,normalized growth,"locus YOR061W, strain CKA2, stronger effect = lower value",0.89
same,normalized growth,"locus YOR069W, strain VPS5, stronger effect = lower value",0.988
same,normalized growth,"locus YOR070C, strain gyp1, stronger effect = lower value",0.937
same,normalized growth,"locus YOR080W, strain dia2, stronger effect = lower value",1
same,normalized growth,"locus YOR083W, strain WHI5, stronger effect = lower value",0.903
same,normalized growth,"locus YOR106W, strain vam3, stronger effect = lower value",0.883
same,normalized growth,"locus YOR136W, strain idh2, stronger effect = lower value",0.95
same,normalized growth,"locus YOR144C, strain elg1, stronger effect = lower value",0.989
same,normalized growth,"locus YOR184W, strain ser1, stronger effect = lower value",0.477 (active)
same,normalized growth,"locus YOR265W, strain rbl2, stronger effect = lower value",0.973
same,normalized growth,"locus YOR270C, strain vph1, stronger effect = lower value",1.05
same,normalized growth,"locus YOR290C, strain snf2, stronger effect = lower value",0.881
same,normalized growth,"locus YOR316C, strain cot1, stronger effect = lower value",1.02
same,normalized growth,"locus YPL051W, strain arl3, stronger effect = lower value",0.953
same,normalized growth,"locus YPL055C, strain LGE1, stronger effect = lower value",0.594 (active)
same,normalized growth,"locus YPL078C, strain atp4, stronger effect = lower value",0.891 (active)
same,normalized growth,"locus YPL106C, strain sse1, stronger effect = lower value",1.22 [resistant] (active)
same,normalized growth,"locus YPL240C, strain hsp82, stronger effect = lower value",0.983
same,normalized growth,"locus YPL241C, strain CIN2, stronger effect = lower value",1
same,normalized growth,"locus YPR119W, strain clb2, stronger effect = lower value",1.04
same,normalized growth,"locus YPR141C, strain kar3, stronger effect = lower value",1.04
same,normalized growth,"locus YPR163C, strain tif3, stronger effect = lower value",0.941
same,normalized growth,"locus YPR167C, strain met16, stronger effect = lower value",0.97
same,normalized growth,"strain wtn01, stronger effect = lower value",0.848 (active)
